An excerpt weighted towards active compounds, which were near 4.2% of everything screened.
TIM10 inh – growth inhibitors of isogenic TIM10 control yeast, primary screen, counter-screen for tim10-1 yeast inhibitor project, luminescence, uHTS; S. cerevisiae TIM10 strain growth, BacTiter-Glo luminescence, 24 h; inhibition, % at 10 µM; 1.4% of 330,000 active;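 active means inhibition of 40% or more at the single tested concentration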;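 further: wild-type TIM10 isogenic control strain grown at permissive 25 °C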
NALP1 yeast inh – NALP1 inflammasome inhibitors in reconstituted yeast, colorimetric, S. cerevisiae, triplicate retest. S. cerevisiae NALP1/ASC/caspase-1 growth, X-gal OD620, 72 h. inhibition, % at 10 µM. 0.61% of 280,000 active. AID 2071, 2009; in the data active means inhibition mostly above about 24%, no sharp cut-off; inactive means mostly below about 32%
V-ATPase pHluor – regulators of yeast V-ATPase proton pumping, primary screen, pHLuorin cytosolic pH fluorescence. response, % at 10 µM. S. cerevisiae. 0.37% of 350,000 active; in the data active means response mostly above about 7.3%, no sharp cut-off; inactive means mostly below about 5.4%; further: actives read high
tim23-1 inh – growth inhibitors of tim23-1 mutant yeast, primary screen, luminescence, uHTS | inhibition, % at 20 µM | S. cerevisiae tim23-1 growth, BacTiter-Glo luminescence, 24 h | 1.3% of 330,000 active;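 active means growth inhibition of the mutant yeast at or above 50%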;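 further: temperature-sensitive mutant grown at 25 °C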
NALP3 yeast inh – NALP3 inflammasome inhibitors in reconstituted yeast, primary screen, luminescence, uHTS; AID 2825, 2010; Yeast reconstituted NLRP3/ASC/caspase-1, beta-gal luminescence, 24 h; 0.39% of 330,000 active; inhibition, % at 10 µM;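 active means inhibition of 50% or more; inactive means inhibition below 50%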
tim10-1 inh – growth inhibitors of tim10-1 mutant yeast, primary screen, luminescence, uHTS. 2.2% of 330,000 active. inhibition, % at 20 µM. S. cerevisiae tim10-1 ts strain growth, BacTiter-Glo, 24 h;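 active means inhibition of at least 40%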;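 further: mutant grown at 25 °C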
Of the large screens only hits and unclear results are named; the others gave an inactive call.

CCOc1ccc(S(=O)(=O)N2CCC(C(N)=O)CC2)c2ccccc12	V-ATPase pHluor 21.9
COc1ccc(C2=NN(C(=O)CCC(=O)O)C(c3ccccc3)C2)cc1 (stereo unspecified)	none
CC(=O)c1sc(NC(=O)Cc2c(F)cccc2Cl)nc1C	none
COc1ccc(N(C(=O)c2ccco2)S(=O)(=O)c2cccc([N+](=O)[O-])c2)cc1	none
O=C(CC1NC(=O)NC1=O)Nc1ccc(Cl)cc1 (stereo unspecified)	NALP1 yeast inh 38.0
CCCc1nnc(SCC(=O)N2CCCCC2C)n1CCOC (stereo unspecified)	NALP1 yeast inh 24
Cc1ccc(N(CCC#N)C(=O)COC(=O)c2cc(C)no2)cc1	none (no result: NALP1 yeast inh)
CC1=CN2C(=N)/C(=C/c3ccc([N+](=O)[O-])o3)C(=O)N=C2S1	V-ATPase pHluor 142.8 (no result: TIM10 inh, tim23-1 inh, NALP3 yeast inh, tim10-1 inh)
COc1ccc(CNCCC(c2ccccc2)c2ccc3c(c2)OCO3)cc1 (stereo unspecified)	NALP1 yeast inh 27
Cc1ccccc1OC(C)C(=O)N1CCN(c2ccccn2)CC1 (stereo unspecified)	NALP1 yeast inh 32.5
COc1ccc(-c2csc(N(CC3CCCO3)C(=O)c3ccccc3)n2)cc1 (stereo unspecified)	none
Cc1ccc(NC(=O)Nc2ccc3c(c2)CCC3)cc1	NALP1 yeast inh 38
CCN(C(=O)CN1C(=O)S/C(=C\c2ccc(Cl)cc2)C1=O)C1CCS(=O)(=O)C1 (stereo unspecified)	none
O=c1c2nncn2c2cc(C(F)(F)F)ccc2n1CCNc1ncc(C(F)(F)F)cc1Cl	none (no result: NALP1 yeast inh)
CSc1ccc(CNCCCSc2ncccn2)cc1	none
CCOc1ccccc1NC(=O)CSc1ccccc1	NALP1 yeast inh 27.3
CC(C)(C)n1nnnc1C(c1cccs1)N(Cc1ccccc1)Cc1cccnc1 (stereo unspecified)	none
O=C1C=C(Nc2ccccc2)C(=O)c2ccccc21	none
CCCCOc1ccc(-c2c(C#N)c(N)nc(SCC(N)=O)c2C#N)cc1	none
COCc1cc(C)nc(N2CCN(Cc3ccccc3)CC2)c1C#N	NALP1 yeast inh 41
Cc1ccc(S(=O)(=O)N2CCN(Cc3ccccc3C(F)(F)F)CC2)cc1	none
Cc1cc(NC(=O)Nc2cccc(C(F)(F)F)c2)n(C)n1	NALP1 yeast inh 31.7
COC(=O)C1CC23C=CCN4CCC5(c6ccccc6NC15C2C)C43 (stereo unspecified)	NALP1 yeast inh 37
O=[N+]([O-])c1cc(S(=O)(=O)N2CCCCCC2)ccc1F	NALP1 yeast inh 78.6 (no result: TIM10 inh, tim23-1 inh, NALP3 yeast inh, tim10-1 inh)
CCN1CCN(C(=O)c2ccc3c(c2)N(Cc2ccc(C)cc2)CCS3)CC1	none
O=C(Nc1nc2c(Cl)ccc(Cl)c2s1)C1CC1	none
Cc1ccc2nsnc2c1S(=O)(=O)N1CCOCC1	NALP1 yeast inh 34.2
O=C(COCC(=O)Nc1cccc(C(F)(F)F)c1)Nc1cccc(C(F)(F)F)c1	NALP1 yeast inh 38.5
COc1cc(OC)c(C2=NOC(C(=O)N3CCCc4ccccc43)C2)cc1Cl (stereo unspecified)	NALP1 yeast inh 37
CCC(CC)C(=O)OCC(=O)NC12CC3CC(CC(C3)C1)C2	none
CCN(CC)C(=O)C1CCCN(c2ccc([N+](=O)[O-])cc2)C1 (stereo unspecified)	NALP1 yeast inh 35
COc1ccc(C)cc1NC(=O)CSc1nnc(COc2ccc(C)cc2)n1Cc1ccco1	none
CCOc1c(S(=O)(=O)N2CCCC2)ccc(Cl)c1Cl	NALP1 yeast inh 41.4
Cc1ccc(-n2c(CNc3cccc(Cl)c3)n[nH]c2=S)cc1	none
O=C(CC12CC3CC(CC(C3)C1)C2)N1CCCC1	NALP1 yeast inh 37
Cc1cc(N2C(=O)C(O)=C(C(=O)c3ccc(C)o3)C2c2cccc(Oc3ccccc3)c2)no1 (stereo unspecified)	NALP1 yeast inh 37.9
C=CCNC(=S)N/N=C/c1ccc(-c2cc(Cl)ccc2Cl)o1	none
CN1CCN(C(=O)c2ccc(-n3cccn3)nc2)CC1	none
O=S(=O)(NCCOc1ccccc1)c1ccc2ccccc2c1	none
Cc1cc(C)n2nc(SCC(=O)c3c(N)n(CC(C)C)c(=O)n(C)c3=O)nc2n1	V-ATPase pHluor 17.0
CCCOC(=O)c1c(NC(=O)CSc2nc(-c3ccco3)cc(C(F)(F)F)n2)sc(C(=O)OC)c1C	NALP1 yeast inh 40.8
Cc1ccc(-n2ncc3c(NNC(=O)c4ccco4)ncnc32)cc1C	none
CC1CCCCC1NC(=O)NC(=O)COC(=O)c1cncc(Br)c1 (stereo unspecified)	none (no result: NALP1 yeast inh)
Cc1cc(C)cc(-n2cnc3cc(C(=O)O)ccc32)c1	none
COCCNC(=O)C1CCN(Cc2cccc(OCc3ccccc3)c2)CC1	V-ATPase pHluor 13
O=C(CSc1nnc(-c2cccs2)o1)c1cccs1	none
COC(=O)C1=C(C(=O)OC)[C@@H]2N(C)c3ccccc3[C@@]23C[C@@H](C(=O)OC)N(C(=O)c2cccs2)C3=N1	none (no result: NALP1 yeast inh)
COc1ccc2c(c1)CCc1c(C(=O)N3CCOCC3)noc1-2	none
Cc1nc(N2CCN(C)CC2)c2c(C)c(C(=O)Nc3ccc(C)c(F)c3)sc2n1	none
COC(=O)C1=CN(Cc2ccc(OC)cc2)C=C(C(=O)OC)C1c1cc(OC)c(OC)c(OC)c1	none
Cc1cc(O)c(C(C)C)cc1N=Nc1ccccc1C(=O)O	NALP1 yeast inh 37.6
Cc1ccc(NC(=O)c2sccc2C)cc1S(=O)(=O)N(C)C	none
CC1CCCCC12NC(=O)N(CC(=O)Nc1ccccc1-c1ccccc1)C2=O (stereo unspecified)	NALP1 yeast inh 37.1
Cc1ccccc1-n1ncc2c1CC(C)(C)CC2NC(=O)c1ccncc1 (stereo unspecified)	none
CC(=O)Nc1ccc(S(=O)(=O)N2CCN(c3ccc(C)c(Cl)c3)CC2)cc1	V-ATPase pHluor 17.0
COc1ccc(C2C(C#N)=C(N)N(c3sc4c(c3C#N)CCCC4)C3=C2C(=O)CC(C)(C)C3)cc1 (stereo unspecified)	none
Cc1cccc(C)c1OCC(O)CN1CCC(CN2C(=O)c3cccc4cccc(c34)C2=O)CC1 (stereo unspecified)	NALP1 yeast inh 43
CCOC(=O)c1ccc(-c2ccc(/C=N/NC(=O)CN(c3ccccc3Br)S(C)(=O)=O)o2)cc1	none
COc1ccc(Cn2c(-c3ccc(OC)cc3)nc3ccccc32)cc1	none
Cc1ccc(NCc2ccncc2)c(Br)c1	NALP1 yeast inh 31.8
Cc1cccc2nc(CSc3nc4ccccc4o3)cn12	none
COc1ccccc1CCNS(=O)(=O)c1c(C)n(C)c(=O)n(C)c1=O	none (no result: NALP1 yeast inh)
CCN1CCN(c2ncnc3c2sc(=S)n3-c2ccccc2)CC1	NALP1 yeast inh 44.4

Compound activity from PubChem.
